In PubChem BioAssay (Tox21):
Results filed as inconclusive are left out. Calls of active or inactive are those of the source. Unless noted, calls come from the whole dose curve; as a rule, active = well fitted curve in the direction sought with a large enough effect in the repeat runs; inconclusive = weak or mixed curves; inactive = no such curve, though single readings can be large; an effect the other way counts as inactive or inconclusive.

Experiments:
[1] = qHTS assay to identify small molecule antagonists of the androgen receptor (AR) signaling pathway using the MDA cell line in the presence of 0.5 nM R1881 - cell viability counter screen (AID 1259242); note: nearly all actives have a fitted effect of over 45% in size
Outline: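 Live-cell protease activity was measured by CellTiter-Fluor fluorescence after 30 min. Before that, MDA-kb2 MMTV-luciferase cells had 16 hr at 37C without CO2, exposed to test compounds and 0.5 nM R1881 final.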

[2] = target: Estrogen receptor (Homo sapiens) (UniProt P03372); assay: qHTS assay to identify small molecule antagonists of the estrogen receptor alpha (ER-alpha) signaling pathway using the BG1 cell line in the presence of 0.1 nM 17-beta-estradiol (AID 1259244); note: nearly all actives have a fitted effect of over 50% in size
Sequence of Estrogen receptor (Homo sapiens) (P03372 whole entry, looked up): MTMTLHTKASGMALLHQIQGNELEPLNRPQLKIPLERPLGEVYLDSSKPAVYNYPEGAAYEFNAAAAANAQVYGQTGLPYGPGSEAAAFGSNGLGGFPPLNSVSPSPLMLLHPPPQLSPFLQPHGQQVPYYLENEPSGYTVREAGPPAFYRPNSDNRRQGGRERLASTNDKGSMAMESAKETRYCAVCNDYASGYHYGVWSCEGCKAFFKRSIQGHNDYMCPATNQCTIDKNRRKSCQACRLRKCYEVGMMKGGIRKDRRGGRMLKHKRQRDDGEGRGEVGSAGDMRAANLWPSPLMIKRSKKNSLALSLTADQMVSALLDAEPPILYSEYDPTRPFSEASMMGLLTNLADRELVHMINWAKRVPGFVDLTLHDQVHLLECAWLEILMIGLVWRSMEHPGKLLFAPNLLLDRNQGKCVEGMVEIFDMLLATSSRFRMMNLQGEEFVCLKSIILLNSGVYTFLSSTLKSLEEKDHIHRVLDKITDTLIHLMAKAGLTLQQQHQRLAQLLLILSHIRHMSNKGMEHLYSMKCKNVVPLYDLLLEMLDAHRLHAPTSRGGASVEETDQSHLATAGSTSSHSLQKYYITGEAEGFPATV
Outline: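 Luciferase luminescence (ONE-Glo, 30 min at room temperature) was read after 22 hr at 37C exposure to compounds plus 17beta-estradiol at 0.1 nM final. Cells were VM7Luc4E2 with endogenous ER-alpha and an ERE-driven luciferase, pre-cultured 5 days in hormone-depleted medium.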

[3] = qHTS assay to identify small molecule HDAC inhibitors - cell viability counter screen (AID 1259365); note: series mostly up to about 92 µM; nearly all actives have a fitted effect of over 50% in size
Outline: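 Wild-type HCT-116 cells were seeded at 1,500 per well, incubated overnight at 37 C, then exposed to compounds in DMSO for 2hr. Viability was read by CellTiter-Glo luminescence after 30min at room temperature.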

[4] = qHTS assay to identify small molecule antagonists of the sonic hedgehog signaling (Shh) pathway - cell viability counter screen (AID 1259367); note: nearly all actives have a fitted effect of over 55% in size; note: potency is the fitted concentration of half-maximal effect
Outline: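 Conditioned medium drove Shh signaling in 3T3 Gli1-Luc cells exposed to compounds at 37C and 5% CO2. Viability was determined from CellTiter-Fluor fluorescence, with reagent incubated 1 hr after 23 hr of treatment.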

[5] = qHTS assay to identify small molecule agonists of the sonic hedgehog signaling (Shh) pathway (AID 1259368; calls by dose curve; note: series mostly up to about 92 µM; nearly all actives have a fitted effect of over 15% in size)
Outline: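 Luminescence was read after 30 min at room temperature with luciferase reagent. Before that, 3T3Gli1-Luc cells (NIH/3T3 clone, stable Gli1-Luc reporter; 2,000/well) were exposed to compounds for 24 hr at 37C, 5% CO2, compounds being added 4 hr post-plating.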

[6] = qHTS assay to identify small molecule antagonists of the sonic hedgehog signaling (Shh) pathway (AID 1259369; calls by dose curve; note: nearly all actives have a fitted effect of over 45% in size; note: potency is the fitted concentration of half-maximal effect)
Outline: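 Antagonist mode: compound added to 3T3 Gli1-Luc cells followed by conditioned-medium stimulation, 24 h at 37 C, 5% CO2. Inhibition taken as loss of Gli1-driven luciferase luminescence.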

[7] = qHTS assay to identify small molecule phospholipidosis (PLD) inducers (AID 1259344; active = well fitted curve in the direction sought with a large enough effect; an effect the other way counts as inactive or inconclusive)
Outline: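 After 4 h attachment on collagen I, HepG2 cells were dosed with compound alongside LipidTOX Red, kept 24 h at 37 C, fixed, and imaged for lamellar phospholipid pits.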

[8] = qHTS assay to identify small molecule HDAC inhibitors (AID 1259364); note: top concentration of the series differs between compounds; nearly all actives have a fitted effect of over 45% in size
Outline: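 Luminescence read after 30 min room-temperature HDAC-Glo incubation measures cellular class I/II HDAC activity. Compounds were applied for 2 hr at 37 C to HCT-116 wild-type cells seeded the day before.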

[9] = qHTS assay to identify small molecule agonists of the sonic hedgehog signaling (Shh) pathway - cell viability counter screen (AID 1259366); note: nearly all actives have a fitted effect of over 50% in size
Outline: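 NIH/3T3-derived 3T3 Gli1-Luc cells (stable Gli1-responsive firefly luciferase reporter) were seeded, rested 4 hr at 37 C/5% CO2, then exposed to compounds in DMSO for 24 hr; viability was read by CellTiter-Fluor fluorescence in the same wells.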

Measured: Potency

C=CC(=O)OCC(C)OCC(C)OCC(C)OC(=O)C=C (stereo not drawn)
inactive: [1] | [2] | [3] | [5]
active: [4] 48.6 µM | [6] 9.69 µM

CN(C)CC/C=C1\c2ccccc2COc2ccccc21
inactive: [1] | [7] | [8] | [3] | [5]

CC1(C)CCC(C)(C)c2cc(NC(=O)c3ccc(C(=O)O)cc3)ccc21
not listed: [2] | [9]
inactive: all other assays above

CC1(C)[C@H]2CC[C@]1(C)[C@H](O)C2
not listed: [2]
inactive: all other assays above

CC(=O)Nc1ccc(/C=N/NC(N)=S)cc1
not listed: [2] | [4] | [9]
inactive: all other assays above

Cc1c(Cn2ccnc2)c2ccccc2n1CCC(=O)O
not listed: [2]
inactive: all other assays above

CC(=O)CC(=O)c1ccccc1
not listed: [6] | [7] | [8]
inactive: all other assays above

CN(C)C/C=C(/c1ccc(Br)cc1)c1cccnc1
not listed: [2] | [6]
inactive: all other assays above

CC1CCc2cc(F)cc3c(=O)c(C(=O)O)cn1c23 (stereo not drawn)
not listed: [2] | [4]
inactive: all other assays above

CC(=O)OC/C=C/c1ccccc1
not listed: [2] | [7]
inactive: all other assays above

Cc1ccc(C)o1
not listed: [2] | [7]
inactive: all other assays above

CN1CCN(C2=Nc3cc(Cl)ccc3Nc3ccccc32)CC1
inactive: [1] | [8] | [3] | [5]
